Source: PubChem (several laboratories)
Most compounds without a hit are left out; they make up all but 3.3% or so of the library.
ROMK primary – human ROMK K+ channel modulation, primary screen. actives 2% (n = 130,000). Tet-inducible ROMK, thallium flux fluorescence; actives lie on both sides. AID 1918. B-score at 10 µM;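 active = signal ratio slope over the read window, or its plate-corrected B-score, at least 3 SD from the plate mean, either direction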;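 also: B-score of the F/F0 ratio slope over 7 to 12 s after thallium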
Target sequence (P48048 whole entry, looked up): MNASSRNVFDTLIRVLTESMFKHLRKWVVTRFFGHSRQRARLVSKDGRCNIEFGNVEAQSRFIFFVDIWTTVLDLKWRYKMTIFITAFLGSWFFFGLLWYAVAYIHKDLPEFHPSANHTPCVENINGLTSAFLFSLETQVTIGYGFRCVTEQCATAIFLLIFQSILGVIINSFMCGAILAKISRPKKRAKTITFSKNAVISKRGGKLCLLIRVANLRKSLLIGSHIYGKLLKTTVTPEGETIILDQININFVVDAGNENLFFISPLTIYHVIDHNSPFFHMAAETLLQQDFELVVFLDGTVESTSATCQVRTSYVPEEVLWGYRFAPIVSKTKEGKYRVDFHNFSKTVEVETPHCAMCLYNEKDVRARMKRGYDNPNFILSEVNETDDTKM
WT yeast gro inh – growth inhibition of WT yeast, mitochondrial fusion screen; actives 2.1% (n = 190,000); mitochondrial fusion phenotypic screen, WT strain; inhibition, % at 10 µM; in the data active = inhibition above about 58%; tested in S. cerevisiae
PERK inh – human PERK inhibition, primary cell-based screen | CHO PERK-DD fusion, SEAP luminescence translation reporter | inhibition, % at 5.6 µM | actives 0.17% (n = 220,000) | Q9NZJ5;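 active = inhibition above the mean inhibition of all tested compounds plus 3 SD, set separately per screening campaign, cut at about 2.9% in these data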;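 also: PERK kinase domain activated by AP20187 dimerizer at 100 nM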
Arbovirus anti – blocks arbovirus infection; arbovirus infection cell-based antiviral screen; inhibition, % at 10 µM; actives 0.37% (n = 200,000); in the data active = inhibition above about 30%
Of the large screens only hits and unclear results are named; the others gave an inactive call.

Cc1cc(NC(=O)c2cccs2)ccc1NC(=O)Cc1ccccc1	none
O=C(CSc1ccccn1)Nc1nncs1	none
CC(=O)NCC(=O)OCC(=O)c1ccc(Cl)cc1	none
COc1ccccc1NC(=S)N(Cc1cccs1)C1CCCC1	WT yeast gro inh 75
Cc1ccc(NC(=O)c2ccccc2OCc2ccc([N+](=O)[O-])cc2)nc1	none
O=C(COC(=O)c1cccnc1Cl)c1ccc2c(c1)OCCO2	none
CCOc1ccc(NC(=S)NCCCc2ccccc2)cc1	WT yeast gro inh 69.8
CC(Nc1ccc(Br)cn1)c1cc(Cl)ccc1O (centres undefined)	WT yeast gro inh 72.5
CN(C(=O)CSCC(=O)O)C1CCCCC1	none (no result: ROMK primary)
Cc1ccc(C)c(NC(=S)Nc2cccc3cnccc23)c1	WT yeast gro inh 62.5
Nc1ccn([C@@H]2O[C@H](CO)[C@@H](O)C2O)c(=O)n1 (some centres undefined)	none (no result: ROMK primary)
NC(=O)/C(=N\OC(=O)c1ccco1)c1nc(-c2ccc(Br)cc2)cs1	Arbovirus anti 44 (no result: ROMK primary)
S=C(NCCSCc1c(Cl)cccc1Cl)Nc1ccccc1	WT yeast gro inh 82 (no result: ROMK primary)
COc1cc(CNn2cn[nH]c2=S)cc(Br)c1OCc1ccccc1F	WT yeast gro inh 72
CCOC(=O)c1c(C)oc2c1c(C(c1cccnc1)N1CCOCC1)c(O)c1ccccc12 (centres undefined)	WT yeast gro inh 62.0
CCCCNC(=O)CC(NS(=O)(=O)c1ccc(C)cc1)c1ccco1 (centres undefined)	none (no result: ROMK primary)
CN(Cc1ccccc1)c1nc2c(c(=O)[nH]c(=O)n2C)n1CCOc1ccccc1	none
CN(NC(=O)/C=C/C(=O)O)c1ncc(C(F)(F)F)cc1Cl	none
CCOCCCNC(=S)Nc1ccc(S(N)(=O)=O)cc1	none (no result: ROMK primary)
COc1cc(/C=N/n2cnnc2)ccc1OCc1ccccc1	WT yeast gro inh 64 (no result: ROMK primary)
CCCNC(=S)Nc1ccc2nc(-c3ccccn3)c(-c3ccccn3)nc2c1	WT yeast gro inh 72 (no result: ROMK primary)
COc1ccc(-c2noc(-c3cccnc3)n2)cc1OC	none
Cc1oc2ccc(OC(=O)c3cccs3)cc2c1C(=O)OC(C)C	WT yeast gro inh 70.5
Cc1ccc(-c2csc3ncnc(NS(=O)(=O)c4ccc(Cl)cc4)c23)cc1	Arbovirus anti 46 (no result: ROMK primary)
O=C(CN1C(=O)CCC1=O)c1ccc(-c2ccccc2)cc1	none
CCC/C(O)=C1\C(=O)CC(c2ccccc2)CC1=NC(C)C(=O)O (centres undefined)	none (no result: ROMK primary)
COc1ccc(C2=CC(c3ccc(Cl)cc3)n3cnnc3N2)cc1OC (centres undefined)	Arbovirus anti 49.7
Cc1ccc2cc(CN(C(=O)c3ccco3)c3ccccc3C)c(=O)[nH]c2c1	WT yeast gro inh 96
CC/C(=N/Nc1ccc(Cl)cc1)c1cnnc(SC)n1	none
Cc1ccccc1N=C1SCC(=O)N1Cc1ccccc1	Arbovirus anti 37 (no result: ROMK primary)
CCc1ccc2c(c1)C(c1ccc([N+](=O)[O-])cc1)=NNC(c1ccc(C)cc1)=N2	none
CC(CC(=O)Nc1ncc([N+](=O)[O-])s1)c1ccccc1 (centres undefined)	ROMK primary -4.4
CSc1nc(-c2ccccc2)nc(SC)c1C(C)=O	none (no result: ROMK primary)
Cc1nc(S/C(=C/c2ccc(-c3cccc(Cl)c3)o2)C(=O)O)n[nH]1	WT yeast gro inh 70.6, Arbovirus anti 33.4 (no result: ROMK primary)
COc1ccc(OC)c(NC(=O)N2CCCC(C(=O)c3ccccc3OC)C2)c1 (centres undefined)	none
CC(NC(=O)c1ccc(F)cc1)c1ccc2c(c1)CCCC2 (centres undefined)	none (no result: ROMK primary)
COc1nccnc1NS(=O)(=O)c1ccc(N=Cc2c(C)[nH]n(-c3ccc(Cl)cc3)c2=O)cc1	none (no result: ROMK primary)
CCC(C)NS(=O)(=O)c1ccc(OCC(=O)NCc2ccccn2)cc1 (centres undefined)	PERK inh 3.2
Cc1ccc(NC2=C(NC(=O)c3ccccc3)C(=O)c3ccccc3C2=O)cc1Cl	WT yeast gro inh 68 (no result: ROMK primary)
CC(C)(C)NC(=O)CN(C(=O)c1csnn1)c1cccc2c1CCCC2	none
COC(=O)C1=C(C)NC(C)=C(C(=O)OC)C1c1ccccc1[N+](=O)[O-]	ROMK primary -2.5
CNc1ccc(/C=C(\C#N)c2ccccn2)cc1[N+](=O)[O-]	none
O=C(CN(Cc1ccco1)S(=O)(=O)c1cccs1)Nc1ccccc1C(F)(F)F	none
COc1ccccc1-c1cc(C(F)(F)F)nc(N2CCCCC2)n1	WT yeast gro inh 74
FC(F)(F)c1cnc(Sc2nc3nccc(-c4ccc(Cl)cc4)n3n2)c(Cl)c1	WT yeast gro inh 96.1 (no result: ROMK primary)
CCOc1ccc(C(C)NC(=S)NC2CCCCC2)cc1 (centres undefined)	WT yeast gro inh 72.5
COc1ccc(/C=N/N=C2/NC(=O)C(CC(=O)O)S2)cc1OS(=O)(=O)c1ccccc1 (centres undefined)	none
O=C1CCC(=O)N1c1nc2n(n1)C(c1ccccc1)C=C(c1ccc(Br)cc1)N2 (centres undefined)	ROMK primary -4
Cc1ccc(C(=O)O)cc1-c1ccc(/C=C2/NC(=O)N(c3ccccc3)C2=O)o1	Arbovirus anti 39.9
Cc1c(Br)c(=O)[nH]c(=O)n1COCc1ccccc1	none
COCCCN1C(=O)/C(=C\c2ccc3c(c2)OCO3)C(C(=O)OC)=C1C	PERK inh 3.2
CS(=O)(=O)N1CCc2cc(C(=O)N3CCOCC3)ccc21	WT yeast gro inh 82
CCN(C(=O)COC(=O)/C=C/c1cccc([N+](=O)[O-])c1)c1ccccc1	none
Cc1ccccc1-c1nsc(SCC(=O)c2ccc(Cl)cc2)n1	none (no result: ROMK primary)
Cc1ccc(SCC(=O)NC(=O)NCc2ccco2)cc1C	none (no result: ROMK primary)
Cc1nc(Cl)c2c(n1)N(CC(N)=O)C(=O)CO2	none
Fc1cccc(CN2CCN(Cc3nc(-c4cnccn4)no3)CC2)c1	none
O=C(NNS(=O)(=O)c1ccc(F)cc1)C1CC(c2cccnc2)=NO1 (centres undefined)	none
Cc1nn(C(=O)c2ccc([N+](=O)[O-])cc2)c(C)c1Br	none (no result: ROMK primary, WT yeast gro inh, Arbovirus anti)
N#C/C(=C\c1cccc(NC(=O)c2ccccc2Cl)c1)C(=O)NCCc1ccccc1	WT yeast gro inh 84 (no result: ROMK primary)
CCCCNC(=S)Nc1ccc(Oc2ccccc2)cc1	WT yeast gro inh 65.1
O=C(Nc1sc2c(c1C(=O)O)CCCCC2)c1cccs1	Arbovirus anti 46
CC(C)(C)C(=O)NC(=S)NNC(=O)c1sc2ccccc2c1Cl	ROMK primary 7.29, WT yeast gro inh 75.3
Cc1cccc(C2c3[nH]c4ccccc4c3CCN2C(=O)c2noc3c2CCCC3)n1 (centres undefined)	WT yeast gro inh 60
CC1CN(Cc2ccccc2)c2ccccc2NC1=S (centres undefined)	WT yeast gro inh 67.4
CCOC(=O)c1c(NC(=O)CSc2nnc(N)s2)sc(C)c1-c1ccc(C)cc1	WT yeast gro inh 78 (no result: ROMK primary)
COCCN1C(=O)c2ccccc2C(C(=O)NCCCN2CCCC2=O)C1c1c[nH]c2ccccc12 (centres undefined)	none (no result: ROMK primary)
Cc1ccc(NC(=O)CN(C)CC(=O)Nc2ccccc2-c2ccccc2)cc1	none
CC1=CN2C(=N)/C(=C/c3ccc(Sc4ccc(Cl)cc4)o3)C(=O)N=C2S1	none (no result: ROMK primary)
